The structures appear in SMILES notation. Values without a mark were called inactive. Activity calls are given as the source filed them. Calls come from the whole dose curve; as a rule, active = well fitted curve in the direction sought with a large enough effect in the repeat runs; inconclusive = weak or mixed curves; inactive = flat fitted curve, though single readings scatter.
% is set by controls: 0 for no effect and ±100 for the full control effect.

This assay is described as follows: qHTS assay to test for compound auto fluorescence at 460 nm (blue) in HepG2 cells (AID 720687). As to conditions: autofluorescence 405/460 nm, 1 h; series mostly up to 91.3 µM; fluorescence, % of fluorescent control: at the top concentration. From the text: U.S. Tox21 Program National Center for Advancing Translational Sciences [NCATS] NIH Chemical Genomics Center [NCGC] U.S. Environmental Protection Agency [EPA] National Institutes of Environmental Health Sciences [NIEHS] National Toxicology Program [NTP] U.S. Food and Drug Administration [FDA] Tox21 Assay Overview: Compound auto fluorescence often interferes with screening of the compound library against various biological targets and signaling pathways. Some of these compounds may have fluorophoric properties. Such properties may interfere with the assay outputs resulting in false positives and/or negatives. To decrease such complications and ensure the compound activities are relevant in terms of biological response, the Tox21 10K compound library was screened for auto fluorescence. From the fluorophores used as reporter signals in our screening assays, the auto fluorescence equivalencies of compounds against three fluorophores have been evaluated: Triamterene, Fluorescein and Rose Bengal sodium for blue, green and red fluorescence, respectively. The fluorescence intensities were measured using Excitation/Emission wavelengths at 405/460nm, 485/535nm and 540/590nm for blue, green and red labels, respectively. This assay includes the blue fluorescence data.
Tox21 Assay Protocol Summary: 2,000 HepG2 cells in 5 uL of culture medium (MEM containing 10% FBS) per well were dispensed into black wall/clear bottom 1536-well plates using a Multidrop Combi Dispenser (ThermoFisher Scientific, Waltham, MA). The assay plates were incubated overnight at 37 C to allow cell attachment to the well bottom, followed by the transfer of 23 nL compound or DMSO vehicle by a pintool work station (Kalypsys , San Diego, CA). After the assay plates were incubated for 1 hr at 37 C and 5% CO2, fluorescence intensities in the assay plates were measured by an Envision (PerkinElmer, Shelton, CT) plate reader using three labels for measuring blue, green and red fluorescence at […] 460, 535 and 590 nm respectively.
On the technique in general: Quantitative high-throughput screening tests each substance at several concentrations.
As to `CC(CCc1ccc2c(c1)OCO2)NN` (stereo not given), the “fluorescence, % of fluorescent control” value was 0.0337% [at 46 µM].
Regarding `Cc1oncc1C(=O)Nc1ccc(C(F)(F)F)cc1`, the Potency entry was “inactive”.
For the compound `CCC1(C)CC(=O)NC1=O` (stereo not given), the “fluorescence, % of fluorescent control” value is 0.104% [at 46 µM].
As to `CN1C(=O)CC(C)(c2ccccc2)C1=O` (stereo not given), the “fluorescence, % of fluorescent control” value is -0.0483% [at 46 µM].
The same measure, in the same setting: the same measure for `CC1=C(/C=C/C(C)=C\C=C\C(C)=C\C(=O)O)C(C)(C)CCC1`: 0.663%; for `COc1ccc(CCC(=O)c2c(O)cc(O[C@@H]3O[C@H](CO)[C@@H](O)[C@H](O)[C@H]3O[C@@H]3O[C@@H](C)[C@H](O)[C@@H](O)[C@H]3O)cc2O)cc1O`: -0.0216%; for `COC(=O)CC(=O)C(C)(C)C`: -0.0072%.
Still for that read-out and setting: the same measure for `O=C(CCC1CCN(Cc2ccccc2)CC1)c1ccc2c(c1)NCCCC2`: 0.0066% [at 46 µM]; for `OCCSc1ccccc1`: -0.0053%; for `C=CC(=C)CCCC(C)(C)OC(C)=O`: 0.0388%.
Same read-out and setting: the same measure for `CC1=CC(=O)CC(C)(C)C1(O)/C=C/C(C)=C\C(=O)O` (stereo not given): 0.057%; for `O=C(Nc1ccc([N+](=O)[O-])cc1)Nc1ccc([N+](=O)[O-])cc1`: -0.0221% [at 46 µM].
`Cc1cc(O)c2c(O)c3c(O)cccc3cc2c1`: the “fluorescence, % of fluorescent control” value was 0.055% [at 46 µM].
`CCc1nn(CCCN2CCN(c3cccc(Cl)c3)CC2)c(=O)n1CCOc1ccccc1`: the Potency result is “inactive”.
Turning to `Nc1ccc(S(=O)(=O)O)c(N)c1`, the “fluorescence, % of fluorescent control” value is 1.78%.
With `CO[Si](C)(OC)OC`, the “fluorescence, % of fluorescent control” value was -0.108%.
On the same count and under the same terms, the same measure for `CC(C)(C)C(=O)O`: 0.0124%; for `CC[C@H](NC(=O)c1cc(F)ccc1NS(=O)(=O)c1cccc2cccnc12)c1ccccc1`: 0.506%; for `COc1cc2ncnc(Nc3ccc(F)c(Cl)c3)c2cc1OCCCN1CCOCC1`: 0.0698% [at 46 µM].
Regarding `CCn1nc(C)c2c1C(=O)NCC(c1ccc(O)cc1)=N2`, the “fluorescence, % of fluorescent control” value is 0.31%.
On to `CNC(=S)NC`, for which the “fluorescence, % of fluorescent control” value was -0.0123%.
The same measure, in the same setting: the value for `CCNC(=O)N1CCN(CCCC(c2ccc(F)cc2)c2ccc(F)cc2)CC1` was -0.0071% [at 46 µM]; that for `COc1cc2c(cc1OC)-c1cc(=Nc3c(C)cc(C)cc3C)n(C)c(=O)n1CC2` was -0.111% [at 46 µM].
The same measure, in the same setting: the value for `CCCCCCOC(=O)C(C)C` was 0.0109%; that for `CC(CCO)CCc1ccccc1` (stereo not given) was -0.188%; that for `CCCCCCCCSCCO` was 0.0039%.
Still for that read-out and setting: the value for `CC(=O)Nc1ccccc1C` was -0.0543% [at 95.7 µM]; that for `C=C(C)C(=O)OCCOC(=O)CC(C)=O` was 0.177%; that for `NCC1CCCC(CN)C1` (stereo not given) was -0.0266%.
Turning to `CCC(C(=O)OCCN(CC)CC)c1ccccc1` (stereo not given), the “fluorescence, % of fluorescent control” value was 0.0316% [at 46 µM].
In the case of `Cc1cc2nc3ccc(=[N+](C)C)cc-3sc2cc1N`, the “fluorescence, % of fluorescent control” value is 0.0478% [at 46 µM].
Take `CC1=CC(O)CC(C)(C)C1` (stereo not given): the “fluorescence, % of fluorescent control” value was -0.0992%.
As for `Cc1cc(OI)c(C(C)C)cc1-c1cc(C(C)C)c(OI)cc1C`, the “fluorescence, % of fluorescent control” value is -0.0242% [at 46 µM].
On the same count and under the same terms, the same measure for `O=C(C(=O)c1ccccc1)c1ccccc1`: -0.005%; for `O=C(c1ccc(O)cc1)c1ccc(Cl)cc1`: -0.0956% [at 95.7 µM].
Same read-out and setting: the same measure for `O=C(/C=C/c1ccccc1)OCCCc1ccccc1`: -0.0529%; for `Oc1ccc(Nc2ccccc2)cc1`: -0.0054%; for `CCOC(=O)CC(=O)C(=O)OCC`: 0.384%.
The same measure, in the same setting: the same measure for `Fc1ccccc1[C@@H](F)COC1CCC(Nc2ncnc3[nH]ncc23)CC1` (stereo not given in full): 0.0067%; for `CC[C@@H]([C@H](C)O)n1ncn(-c2ccc(N3CCN(c4ccc(OC[C@@H]5CO[C@@](Cn6cncn6)(c6ccc(F)cc6F)C5)cc4)CC3)cc2)c1=O`: 0.009% [at 46 µM].

(Values after PubChem BioAssay (Tox21).)
